Assay results taken from the supplement of paper PMC12350171.
Where a name gives a salt, the structure may show the parent alone.

What follows are compounds tested on Haemophilus parainfluenzae (assay: growth AUC normalised to DMSO control (fraction of control); higher = less growth inhibition, active = hit call of the paper). Conditions: 20 µM;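 active = AUC significantly below DMSO controls by Student t-fit with adjusted P under 0.01; inactive = not significantly reduced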.
Method in brief: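 Three biological replicates were carried out, with OD578 read hourly for 24 h. Before inoculation at a starting OD578 of 0.01, pathogens were passaged anaerobically twice; plates were pre-reduced mGAM containing 20 μM compound and 1% DMSO, sealed with breathable membranes, and the Haemophilus parainfluenzae medium carried added hemin and NAD. Area under each growth curve was calculated by the trapezoidal rule up to the exponential-to-stationary transition and normalised to DMSO controls on the same plate.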

SMILES	growth AUC normalised to DMSO control
CCCCc1nc(Cl)c(CO)n1Cc1ccc(-c2ccccc2-c2nnn[nH]2)cc1 [Losartan]	1.45 (inactive)
CCN(CC)CCCC(C)Nc1ccnc2cc(Cl)ccc12 (stereo unspecified) [Chloroquine diphosphate]	1.01 (inactive)
CC(=O)Nc1ccc(O)cc1 [Acetaminophen]	0.952 (inactive)
Clc1cc(Cl)c(OCC#CI)cc1Cl [Haloprogin]	0.992 (inactive)
CN(Cc1cc(Br)cc(Br)c1N)C1CCCCC1 [Bromhexine hydrochloride]	1.04 (inactive)
Oc1c(Cl)cc(Cl)c(Cl)c1Cc1c(O)c(Cl)cc(Cl)c1Cl [Hexachlorophene]	0.0305 (active)
COC(c1ccccc1)(c1ccccc1)[C@H](Oc1nc(C)cc(C)n1)C(=O)O [Ambrisentan]	1.05 (inactive)
CCC(=O)O[C@]1(C(=O)SCF)[C@H](C)C[C@H]2[C@@H]3C[C@H](F)C4=CC(=O)C=C[C@]4(C)[C@@]3(F)[C@@H](O)C[C@@]21C [Fluticasone propionate]	0.997 (inactive)
CN1C(C(=O)Nc2ccccn2)=C(O)c2ccccc2S1(=O)=O [Piroxicam]	1.01 (inactive)
C[C@]12CC[C@H]3C(=CCc4cc(O)ccc43)[C@@H]1CCC2=O [Equilin]	1.02 (inactive)
CCN(CCCc1ccccc1)CCCc1ccccc1 [Alverine citrate salt]	0.925 (inactive)
Cc1cc(C(C)(C)CC(C)(C)C)ccc1OCCOCC[N+](C)(C)Cc1ccccc1 [Methyl benzethonium chloride]	0.994 (inactive)
CCCN[C@H]1CCc2nc(N)sc2C1 [Pramipexole dihydrochloride]	0.985 (inactive)
Nc1ccc(S(=O)(=O)NC(=O)c2ccccc2)cc1 [Sulfabenzamide]	1.1 (inactive)
COC(=O)C1=C(C#N)NC(C)=C(C(=O)OC(C)C)C1c1cccc([N+](=O)[O-])c1 (stereo unspecified) [Nilvadipine]	0.985 (inactive)
Clc1ccccc1C(c1ccccc1)(c1ccccc1)n1ccnc1 [Clotrimazole]	0.968 (inactive)

SMILES	growth AUC normalised to DMSO control
COc1cccc(N(C)C(=S)Oc2ccc3c(c2)CCCC3)n1 [Liranaftate]	1.01 (inactive)
CC[C@H](c1ccc(O)cc1)[C@@H](CC)c1ccc(O)cc1 [Hexestrol]	0.984 (inactive)
CC1(C)O[C@@H]2C[C@H]3[C@@H]4C[C@H](F)C5=CC(=O)CC[C@]5(C)[C@H]4[C@@H](O)C[C@]3(C)[C@]2(C(=O)CO)O1 [Flurandrenolide]	1.03 (inactive)
Cc1cccc(N(C)C(=S)Oc2ccc3ccccc3c2)c1 [Tolnaftate]	1 (inactive)
Nc1nc(=O)c2c([nH]1)NC[C@@H](CNc1ccc(C(=O)N[C@@H](CCC(=O)O)C(=O)O)cc1)N2C=O [Folinic acid calcium salt]	1 (inactive)
COc1cc(OC)c(C(=O)CCCN2CCCC2)c(OC)c1 [Buflomedil hydrochloride]	1.01 (inactive)
COc1cc(NC(C)CCCN)c2ncccc2c1 (stereo unspecified) [Primaquine diphosphate]	1.08 (inactive)
Cc1ccc(S(=O)(=O)NC(=O)NN2CC3CCCC3C2)cc1 (stereo unspecified) [Gliclazide]	0.996 (inactive)
N=C(N)NC(=O)c1nc(Cl)c(N)nc1N [Amiloride hydrochloride dihydrate]	1.03 (inactive)
CC(C)NC[C@H](O)COc1cccc2ccccc12 [(S)-(-)-Propranolol hydrochloride]	1.03 (inactive)
CCc1cccc(CC)c1NC(=O)CN(CC(=O)O)CC(=O)O [Etifenin]	1.01 (inactive)
CCS(=O)(=O)CCn1c([N+](=O)[O-])cnc1C [Tinidazole]	0.987 (inactive)
CC(=O)O[C@H]1C[C@@H]2CC[C@@H]3[C@H](CC[C@@]4(C)[C@H]3C[C@H]([N+]3(C)CCCCC3)[C@@H]4OC(C)=O)[C@@]2(C)C[C@@H]1N1CCCCC1 [Vecuronium bromide]	1.05 (inactive)
COc1cc2nc(N3CCN(C(=O)C4COc5ccccc5O4)CC3)nc(N)c2cc1OC (stereo unspecified) [Doxazosin mesylate]	0.992 (inactive)
C=C1/C(=C\C=C2/CCC[C@]3(C)[C@@H]([C@H](C)/C=C/[C@@H](O)C4CC4)CC[C@@H]23)C[C@@H](O)C[C@@H]1O [Calcipotriene]	0.836 (inactive)
